Drawing on PubChem BioAssay (NCATS), this text covers Potency for twelve compounds.

A short description of assay [1]: qHTS of pediatric cancer cell lines to identify multiple opportunities for drug repurposing: Confirmatory screen for RD cells (AID 1347124).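 Note: cells exposed to compound for 48 h before viability readout; nearly all actives have a fitted effect of over 65% in size.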 Note: potency is the fitted concentration of half-maximal effect. The procedure, abridged: (§1)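 Cells (500-1,000/well) rested 5 h, then received compounds for 48 h; metabolically active cells were measured by CellTiter-Glo luminescence. Final concentrations spanned up to 46 µM (MIPE, 11-point) or 0.59 nM-46 µM (NPC, 8-point) in primary screens, 11-point in follow-ups.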
Background: Quantitative high-throughput screening tests each substance at several concentrations.

Assay [2] can be described thus: qHTS of pediatric cancer cell lines to identify multiple opportunities for drug repurposing: Confirmatory screen for Rh30 cells (AID 1347126). Note: nearly all actives have a fitted effect of over 55% in size. Note: potency is the fitted concentration of half-maximal effect. The procedure, abridged: as §1
The test system of assay [3] is Zika virus NS2B-NS3 protease. The assay can be described thus: Primary screen GU AMC qHTS for Zika virus inhibitors (AID 1347154). Note: nearly all actives have a fitted effect of over 70% in size. The procedure, abridged: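 Fluorogenic AMC-substrate cleavage by noncovalent NS2B-NS3 protease complex (25 nM, pH 8.0 Tris buffer with Tween 20) followed for 15 minutes at room temperature (~20% conversion). Percent inhibition from ex340/em450 signal change, fitted by 4-parameter Hill equation.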

The nature of assay [4]: qHTS of pediatric cancer cell lines to identify multiple opportunities for drug repurposing: Confirmatory screen for Saos-2 cells (AID 1347127). Note: nearly all actives have a fitted effect of over 60% in size. Note: potency is the fitted concentration of half-maximal effect. The procedure, abridged: as §1
For assay [5], the system named is Zika virus NS2B-NS3 protease (unlinked). The assay can be described thus: Optimization of GU AMC qHTS for Zika virus inhibitors: Unlinked NS2B-NS3 protease assay (AID 1347151). Note: potency is the fitted concentration of half-maximal effect; nearly all actives have a fitted effect of over 80% in size. In short, it runs like this: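 Noncovalent complex of NS2B hydrophilic domain and NS3 protease domain, 25 nM final, in 10 mM Tris-HCl pH 8.0, 0.01% Tween 20. AMC fluorescence change over 15 min at room temperature was fitted to a 4-parameter Hill equation.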

In assay [6] the test system is Zika virus NS2B-NS3 protease (linked construct). The assay can be described thus: Confirmatory screen NINDS AMC qHTS for Zika virus inhibitors (AID 1347152).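 Note: AMC fluorescence gain from cleaved Bz-Nle-KRR-AMC substrate over 15 min; top concentration of the series differs between compounds; nearly all actives have a fitted effect of over 70% in size.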 In short, it runs like this:
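Purified NS2B-NS3 protease with NS2B hydrophilic domain linked to NS3 protease domain by flexible linker, 1 nM final in 10 mM Tris-HCl pH 8.0, 0.01% Tween 20. Compounds preincubated 15 min, room temperature; Bz-Nle-KRR-AMC 10 microM (Km 18.3 µM); 15-min fluorescence change, 4-parameter Hill fit.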

Assay [7] relates to Zika virus NS2B-NS3 protease (unlinked complex). In words: Confirmatory screen GU AMC qHTS for Zika virus inhibitors (AID 1347153). Note: nearly all actives have a fitted effect of over 70% in size. The procedure, abridged: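 Unlinked enzyme 25 nM, Tris pH 8.0/0.01% Tween 20; cpd 15 min RT, dark; + AMC substrate 10 µM (Km 18.3 µM); 340/450 nm read at t0 and 15 min; % inhibition → 4-param fit.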
Assay [8] can be described thus: Confirmatory screen NINDS Rhodamine qHTS for Zika virus inhibitors (AID 1347161).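 Note: purified Zika NS2B-NS3 protease with linked NS2B cofactor domain and Rhodamine110 peptide substrate; series mostly up to about 110 µM; nearly all actives have a fitted effect of over 60% in size.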 In short, it runs like this: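 Aprotinin served as in-plate control. Conditions: 25 nM linked NS2B-NS3, pH 8.0 Tris buffer, titrated compounds, 15 min preincubation and 15 min reaction with 1.5 microM Rhod110 substrate at room temperature.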
The nature of assay [9]: Vero cells viability qHTS for Zika virus inhibitors (AID 1347167). In short, it runs like this: (§2)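 Compounds were tested in concentration series on cells grown in DMEM containing 4% FBS. After 24 to 48 hours, cellular ATP was measured by luminescence with CellTiter Glo.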
Assay [10] is described as follows: HepG2 cells viability qHTS for Zika virus inhibitors (AID 1347168). In short, it runs like this: as §2
Assay [11] is described as follows: Tertiary RLuc qRT-PCR qHTS assay for Zika virus inhibitors (AID 1347169). Note: potency is the fitted concentration of half-maximal effect; nearly all actives have a fitted effect of over 55% in size. In short, it runs like this: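 Vero cells (1,000 per well) plated overnight at 37 degrees C, treated with compound in DMSO, then infected with recombinant ZIKV-RLuc (Cambodian) at MOI 1-2 for 48-72 hrs. Live-cell Renilla luciferase substrate added; luminescence read after 1-1.5 hrs.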
For orientation: Quantitative PCR measures a nucleic acid by following its amplification.

Assay [12] concerns the target N-terminal Xaa-Pro-Lys N-methyltransferase 1 (Homo sapiens) (UniProt Q9BV86). The assay can be described thus: qHTS Assay for Inhibitors of N-terminal methyltransferase 1 (NTMT1): LOPAC validation of the NTMT1 SAHH-coupled ThioGlo3 Assay (AID 1347143).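 Note: SAH from peptide methylation measured as thiol fluorescence via SAHH coupling and ThioGlo3; potency is the fitted concentration of half-maximal effect; nearly all actives have a fitted effect of over 70% in size.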 In short, it runs like this:
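Inhibition of NTMT1 methylation of peptide SPKRIA is followed by converting SAH with SAHH and labelling the released thiol with ThioGlo3. Plates are read at 340/450nm before and 30 min after reagent addition, both at room temperature.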

Records with an inconclusive call do not appear. Activity calls are given as the source filed them. Calls come from the whole dose curve; as a rule, active = well fitted curve in the direction sought with a large enough effect; inconclusive = small, poorly fitted or top-dose-only effect, or another doubt; inactive = no such curve, though single readings can be large; an effect the other way counts as inactive or inconclusive. Numbered stars: 1 amine (or outer) side, 2 acyl side, 3 side chain; on linkers, the order of the positions; unused ones are H or OH. Bridge positions count the residues as written; N and C are the ends. Square brackets hold non-standard residues; d marks the D form. Peptide text beside a SMILES is read from it. I, II: the chains in the order shown. Actinocin(9to1) = Cc1c2oc3c(C)ccc(C(=O)[*:1])c3nc-2c(C(=O)[*:2])c(N)c1=O; NMeV = CN[C@H](C(=O)O)C(C)C; Sar = CNCC(=O)O

Chain of N-terminal Xaa-Pro-Lys N-methyltransferase 1 (Homo sapiens) (Q9BV86 whole entry, looked up): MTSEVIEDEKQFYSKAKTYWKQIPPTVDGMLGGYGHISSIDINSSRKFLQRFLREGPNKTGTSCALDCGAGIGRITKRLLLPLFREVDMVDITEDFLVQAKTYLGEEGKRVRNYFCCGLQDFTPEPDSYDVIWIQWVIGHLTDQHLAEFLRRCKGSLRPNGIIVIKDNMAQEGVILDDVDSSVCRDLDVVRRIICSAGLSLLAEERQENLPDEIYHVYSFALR

Take `CC(=O)Oc1ccc2c(c1)CC[C@@H]1[C@@H]2CC[C@]2(C)[C@@H](O)CC[C@@H]12`: the Potency result in assay [1], in [2] and in assay [3] was “inactive” throughout.

`C[C@]12C=CC(=O)C=C1[C@@H](F)C[C@@H]1[C@@H]2[C@@H](O)C[C@@]2(C)[C@H]1CC[C@]2(O)C(=O)CO`: the Potency result in [1], in assay [2] and in [3] was “inactive” throughout.

For `CCCCCCC[N+](CC)(CC)CCCCc1ccc(Cl)cc1`, the Potency result in [1] and in [3] was “inactive” throughout. The Potency in assay [2] is 10.4 µM (active); in assay [4], 11.7 µM (active).

For `CC(C)(C(=O)c1cccnc1)c1cccnc1`, the Potency entry in assay [1], in [2] and in assay [3] was “inactive” each time.

With `CC(=O)OCC(=O)[C@@]12OC(C)(C)O[C@@H]1C[C@H]1[C@@H]3C[C@H](F)C4=CC(=O)C=C[C@]4(C)[C@@]3(F)[C@@H](O)C[C@@]12C`, the Potency result in [1], in assay [2] and in [3] was “inactive” throughout.

With `Cc1c2oc3c(C)ccc(C(=O)N[C@@H]4C(=O)N[C@H](C(C)C)C(=O)N5CCC[C@H]5C(=O)N(C)CC(=O)N(C)[C@@H](C(C)C)C(=O)O[C@@H]4C)c3nc-2c(C(=O)N[C@@H]2C(=O)N[C@H](C(C)C)C(=O)N3CCC[C@H]3C(=O)N(C)CC(=O)N(C)[C@@H](C(C)C)C(=O)O[C@@H]2C)c(N)c1=O` (I: T[dV]P[Sar][NMeV] / II: T[dV]P[Sar][NMeV]; ester I:1-I:C, II:1-II:C; linker I:N-II:N via Actinocin(9to1)), the Potency entry in [2], in [6], in [7], in assay [3], in [8] and in assay [9] was “inactive” throughout. Besides, the Potency result in [10] is “inactive”. The Potency in assay [5] was 27.1 µM (active); in [11], 0.165 µM (active).

`CC1(C)O[C@@H]2C[C@H]3[C@@H]4C[C@H](F)C5=CC(=O)CC[C@]5(C)[C@H]4[C@@H](O)C[C@]3(C)[C@]2(C(=O)CO)O1`: the Potency entry in assay [1], in assay [4] and in [3] was “inactive” throughout.

As to `CC(=O)OCC(=O)[C@@]1(OC(C)=O)[C@@H](C)C[C@H]2[C@@H]3C[C@H](F)C4=CC(=O)C=C[C@]4(C)[C@@]3(F)[C@@H](O)C[C@@]21C`, the Potency result in assay [1], in [2], in [4] and in [3] was “inactive” in each case.

Turning to `CC1(C)O[C@@H]2C[C@H]3[C@@H]4CCC5=CC(=O)CC[C@]5(C)[C@@]4(F)[C@@H](O)C[C@]3(C)[C@]2(C(=O)CCl)O1`, the Potency result in assay [1], in assay [2], in [4] and in assay [3] was “inactive” throughout.

For `CC(C)C[C@H]1C(=O)N2CCC[C@H]2[C@]2(O)O[C@](NC(=O)[C@@H]3C=C4c5cccc6[nH]c(Br)c(c56)C[C@H]4N(C)C3)(C(C)C)C(=O)N12`, the Potency in [12] was 56.2 µM (active); in assay [5], 11.9 µM (active). Moreover, the Potency entry in assay [6], in assay [7], in assay [8], in assay [9] and in assay [10] was “inactive” in each case.

With `CC(=O)OCC(=O)[C@@]12N=C(C)O[C@@H]1C[C@H]1[C@@H]3CCC4=CC(=O)C=C[C@]4(C)[C@H]3[C@@H](O)C[C@@]12C`, the Potency in assay [4] was 0.737 µM (active). Besides, the Potency entry in assay [3] was “inactive”.

With `COc1cccc2c1C(=O)c1c(O)c3c(c(O)c1C2=O)C[C@@](O)(C(=O)CO)C[C@@H]3O[C@H]1C[C@H](N)[C@H](O)[C@H](C)O1`, in assay [1], the Potency was 5.22 µM (active). Also, in assay [3], the Potency result was “inactive”.
